Test results: PubChem BioAssay
Several values for one entry are separate records, joined by “and”; a condition that tells them apart may be missing. Equal values may be shown once.

Experiment: probe aLAP1 signal on lysate-treated microarray – cell lysate, small-molecule microarray, COS7 lysate, primary screen (AID 1124);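 also: lysate comes from COS7 cells expressing LAP1 and is applied at 0.3 µg/mL; score merges spot fluorescence near 667 nm with signal-to-noise over triplicate slides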
Conditions: probe aLAP1, fluorescence, higher = more signal

| Compound | composite z-score |
| --- | --- |
| C=C[C@@H](C)[C@H](O)c1ccc(O)c2ccccc12 | 0.279 and -0.559 |
| CCOC(=O)C[C@H]1[C@H](OC(=O)c2ccccc2-c2ccccc2)[C@@H](NC(=O)Cc2ccc(OC)cc2)c2cc(OCCCO)ccc2N1C(=O)c1ccc2ccccc2n1 | -0.264 and 0.286 |
| COCn1c2ccccc2c2nnc(C(C)=O)nc21 | 0.325 and 0.155 |
| C[C@@H](ON=C1[C@H]2CCn3c(=O)n(-c4ccccc4)c(=O)n3[C@H]2[C@H](O)[C@@H]2O[C@H]12)c1cn([C@H](CO)Cc2ccccc2)nn1 | 0.012 |
| COC(=O)C1=C(C)N(Cc2ccccc2)[C@]23O[C@](C(=O)OC)(C(=O)N2[C@@H]1c1ccccc1)[C@H]1C(=O)N(C)C(=O)[C@H]13 | 0.262 and -0.0393 |
| C[C@@H]1CC[C@H]2C(=O)N3[C@@H](CC[C@@H](C)[C@@H]3c3ccc(-c4ccco4)cc3)C(=O)N2[C@H]1c1ccc(-c2ccco2)cc1 | 0.412 and -0.258 |
| CCOC(=O)NN=C1C[C@@H](O)[C@@H](O)[C@@H]2[C@@H]3C(=O)N(Cc4ccc5c(c4)OCO5)C(=O)[C@@H]3CC[C@@H]12 | -0.377 |
| C=CCN(C(=O)C(c1cccs1)N(C(=O)/C=C\C(=O)O)c1ccc(CCO)cc1)c1ccc(OC)cc1 (centres undefined) | -1.17 and 0.112 |
| CC(CO)N1C(=O)[C@@H]2C3C(=O)OCCC=C[C@H]3OC23C=CCN(c2ccc(Cl)cc2)C(=O)[C@@H]13 (some centres undefined) | -0.102 and -0.304 |
| C#CCN1C(/C=C/c2ccccc2)C(=O)OC[C@H]1c1ccccc1 (some centres undefined) | -0.317 and 0.0886 |
| C[C@@H]1CN2[C@@H](CC[C@@H](C)[C@@H]2c2ccc(Br)cc2)C(=O)O1 | 0.39 and 0.146 |
| C=CCN(C(=O)C(c1cccs1)N(CCOCCO)C(=O)/C=C\C(=O)O)c1ccc(OC)cc1 (centres undefined) | 0.164 and -0.531 |
| C=CCN(CCCCC)C(=O)C(c1cccs1)N(C(=O)/C=C\C(=O)O)c1ccc(CCO)cc1 (centres undefined) | 0.411 and 0.0933 |
| C[C@@H](c1ccccc1)N1C(=O)[C@H]2[C@H]3[C@H](O)[C@H](O)CC(=O)[C@@H]3CC[C@H]2C1=O | 0.727 |
| CO[C@H]1COC(=O)[C@H](C)NC(=O)CC=C[C@@H](C)[C@H](OC)COC(=O)CC=C[C@@H]1C | -0.796 |
| CCOC(=O)C[C@H]1[C@H](OC(=O)c2ccccc2-c2ccccc2)[C@@H](NC(=O)c2ccccc2)c2cc(OCCCO)ccc2N1C(=O)c1ccc2ccccc2n1 | 0.0741 and 0.356 |
| C=CCN(C(=O)C1N(CCOCCO)C(=O)C2C(C(=O)O)C3C=CC21O3)C(C)(C)C (centres undefined) | -0.882 and -0.478 |
| CCCNC(=O)OC[C@H]1O[C@H](CCON=C(C)CCC(=O)OC[C@H]2O[C@H](C#Cc3ccccc3)C=C[C@@H]2Oc2ccc(C)cc2)C=C[C@@H]1Oc1ccc(OC)cc1 | -0.141 |
| CCOC(=O)c1ccc(NC(=O)O[C@H]2[C@H](OC(=O)Nc3ccccc3)[C@H](OC(=O)Nc3ccccc3)[C@@H](OC)O[C@@H]2CO)cc1 | 0.708 and 1.11 |
| O=C1NC(=O)C2C1C=CC(C(O)c1ccc([N+](=O)[O-])cc1)N2Nc1ccc(Cl)cc1Cl (centres undefined) | 0.673 and 1.28 |

| Compound | composite z-score |
| --- | --- |
| CC(C)=NO[C@@H](C)c1cc(-c2c(C)cc(C)cc2C)no1 | 0.214 |
| CC(C)=NOCc1ccc(-c2cn([C@@H]3COC[C@H]3O)nn2)cc1 | -0.116 |
| C=CC[C@@H](O)c1ccc(O)c2ccccc12 | 0.207 and -0.0872 |
| C[C@@H]1CC[C@@H](C(=O)O)N[C@H]1c1ccc(-c2ccco2)cc1 | -0.103 |
| COC(=O)c1c2oc(c1C(=O)OC)C(=O)N[C@@H](Cc1ccccc1)Cn1cc(nn1)C1(CCCCC1)NC(=O)N[C@H](CO)CC2 | 0.376 and 0.0667 |
| C=C[C@@H](OC)[C@H](O)c1ccc(OC)c(O)c1 | -0.37 and -0.649 |
| C=CCN(CCCCC)C(=O)C1N(CCCCCCO)C(=O)C2C(C(=O)O)C3C=CC21O3 (centres undefined) | 0.752 and -0.289 |
| C=CCN(C(=O)C(c1cccs1)N(C(=O)/C=C\C(=O)O)C(C)(C)CO)C(C)(C)C (centres undefined) | -0.68 and 0.64 |
| Cc1ccc(S(=O)(=O)OC[C@@H]2CN3[C@@H](CC[C@@H](C)[C@@H]3c3ccc(Br)cc3)C(=O)O2)cc1 | -0.162 and 0.565 |
| CC(C)[Si]1(C(C)C)OCc2cc(CCCc3cc4c(c(CCc5ccccc5)n3)[Si](C(C)C)(C(C)C)OC4)nc(CCc3ccccc3)c21 | 0.485 and 0.0666 |
| C=CCN(Cc1ccccc1)C(=O)C1N(c2c(Cl)cccc2CO)C(=O)C2C(C(=O)O)C3C=CC21O3 (centres undefined) | -0.628 and -0.742 |
| COc1ccc(-c2ccc3c(n2)CCCN3CC(O)CN2CCCc3nc(-c4ccc(Br)cc4)ccc32)cc1 (centres undefined) | 0.984 and 0.29 |
| COc1ccc(O[C@H]2C=C[C@@H](c3ccccc3)O[C@@H]2COC(=O)CCC(C)=NO[C@H](C)c2cn([C@H](CO)Cc3ccccc3)nn2)cc1 | -0.226 and -0.0278 |
| C=CCN1C(=O)[C@]2(O[C@H](CCn3cc(CCO)nn3)[C@@H]([Si](C)(C)c3ccc(OC)cc3)[C@@H]2C)c2cc(N3C(=O)c4cccc5cccc3c45)ccc21 | 0.163 and -0.46 |
| C=CCN(CCCCC)C(=O)C(c1cccs1)N(C(=O)/C=C\C(=O)O)c1c(Cl)cccc1CO (centres undefined) | 1.62 and -0.0008 |
| C=C[C@@H](OC)[C@H](O)c1ccc(O)c(F)c1 | 1.24 and -1.16 |
| C[N+](C)(C)CCCCNC(=O)[C@@H]1C[C@@H]2C(=O)N[C@@H](CCCC[N+](C)(C)C)C(=O)N2[C@@H]1c1cccc(OCCO)c1 | 0.0458 and 1.65 |
| C=CC[C@@H](O)c1ccc(OCCO)cc1 | -0.585 and -0.612 |
| CCCNC(=O)OC[C@H]1O[C@H](CCON=C(C)CCN2CCc3nc(-c4ccccc4)c(-c4ccccc4)cc3C2)C=C[C@@H]1Oc1ccc(OC)cc1 | 0.354 |
